# Test results from PubChem BioAssay AID504357 (The Scripps Research Institute Molecular Screening Center, 2011).
# “And” between values parts separate entries of the source, which are not always exact repeats. Equal values may be shown once. In all, about 340,000 compounds went through this assay and about 700 (0.21%) were called active. This is one part of a sample in which actives are shown more often than they occur. Cut-off read from the data, not from the text of the source: active = inhibition above about 22% (passing the limit was not always enough); inactive = the rest.
# Molecular target: Mu-type opioid receptor (Homo sapiens) + Delta-type opioid receptor (Homo sapiens) (UniProt P35372+P41143)
# Sequence (P35372 whole entry, looked up): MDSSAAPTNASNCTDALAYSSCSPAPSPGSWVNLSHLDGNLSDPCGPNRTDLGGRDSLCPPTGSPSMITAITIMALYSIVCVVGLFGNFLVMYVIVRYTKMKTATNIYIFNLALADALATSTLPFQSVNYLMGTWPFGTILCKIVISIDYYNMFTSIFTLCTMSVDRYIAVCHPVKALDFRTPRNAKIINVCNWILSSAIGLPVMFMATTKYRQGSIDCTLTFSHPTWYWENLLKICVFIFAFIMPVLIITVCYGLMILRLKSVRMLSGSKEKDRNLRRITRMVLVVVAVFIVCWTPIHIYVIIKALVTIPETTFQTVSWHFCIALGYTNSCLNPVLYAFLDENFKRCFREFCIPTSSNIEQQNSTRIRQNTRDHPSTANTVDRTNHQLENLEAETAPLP
# Sequence (P41143 whole entry, looked up): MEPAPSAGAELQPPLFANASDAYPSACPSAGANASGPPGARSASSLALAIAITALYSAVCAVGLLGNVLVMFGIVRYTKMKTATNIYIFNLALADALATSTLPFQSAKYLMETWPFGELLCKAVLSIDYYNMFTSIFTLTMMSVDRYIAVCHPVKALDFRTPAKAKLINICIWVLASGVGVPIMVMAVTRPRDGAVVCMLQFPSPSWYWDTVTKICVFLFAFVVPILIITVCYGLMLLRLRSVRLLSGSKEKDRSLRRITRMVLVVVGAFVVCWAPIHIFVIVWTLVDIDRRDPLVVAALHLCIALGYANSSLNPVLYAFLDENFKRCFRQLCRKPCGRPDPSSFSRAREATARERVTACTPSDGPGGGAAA
# Experiment: inverse agonists of MOR-DOR heterodimerization, primary screen, cell-based, luminescence (AID 504357);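 note: 0% = cells with DMSO and 100% = wells without cells with DMSO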
# Conditions: cell-based MOR-DOR heterodimer luminescence, inverse agonism; at 9.3 µM; hits give high values
row,SMILES,inhibition
1,Cc1ccc(CN(C(=O)c2sc3ccccc3c2Cl)C2CCS(=O)(=O)C2)cc1 (stereo not drawn),-141% (inactive)
2,CCOC(=O)C1CCN(C(=O)CN2C(=O)c3cccnc3Oc3ccc(C)cc32)CC1,20% (inactive)
3,O=C(CCl)NNc1cccc(Cl)n1,75% (active)
4,CSCCC(NC(=O)COc1ccccc1)C(=O)OCc1ccc(Cl)cc1 (stereo not drawn),-17.1% (inactive)
5,Cc1cccc2c1N(CCOc1ccccc1)C(=O)C2=O,55.7% (active)
6,COC(=O)c1cc2occc2n1Cc1nc(-c2ccccc2C)oc1C,-3.9% (inactive)
7,O=C(/C=C/c1ccc(Cl)cc1)NCCCn1ccnc1,1.46% (inactive)
8,COc1cc(NS(=O)(=O)c2ccc3ccccc3c2)c2ncccc2c1,38.6% (active)
9,O=C(NCC1COc2ccccc2O1)C1(c2ccccc2)CCCC1 (stereo not drawn),4.79% (inactive)
10,CCOc1ccc(NC(=O)CN(C)CC(=O)NC(C)c2ccccc2)cc1OCC (stereo not drawn),1.67% (inactive)
11,CCOC(=O)CN1C(=O)C(O)(CC(=O)c2ccccn2)c2ccccc21 (stereo not drawn),49.5% (active)
12,CC(=O)c1ccc(NC(=O)C(C)N(C)CC(=O)Nc2ccccc2Cl)cc1 (stereo not drawn),2.42% (inactive)
13,Nc1nnc(C2CCCC2)s1,11.4% (inactive)
14,COc1c(C=O)c(CCN(C)C(=O)c2ccc(F)cc2)cc2c1OCO2,9.88% (inactive)
15,Cc1cccc2c1N(CC(=O)OC(C)C)C(=O)C2=O,67.2% (active)
16,COc1ccc(NC(=O)CCn2ccnc2)c(OC)c1,9.95% (inactive)
17,O=S(=O)(c1cnccc1N1CCN(/N=C/c2ccc(Br)cc2)CC1)N1CCCCC1,6.92% (inactive)
18,CN1CC(=O)N=C1N,16.7% (inactive) and 15.6% (inactive)
19,O=C1CCC(=O)N(O)CCCCCNC(=O)CCC(=O)N(O)CCCCCNC(=O)CCC(=O)N(O)CCCCCN1,8.42% (inactive)
20,Cc1cc(/C=C2/SC(=O)N(CC(=O)OC(C)C)C2=O)c(C)n1C,5.02% (inactive)
21,COc1cc(C(C)=O)ccc1OC(=O)CN1C(=O)c2ccccc2C1=O,17.3% (inactive)
22,CCOc1ccc(NC(=O)c2ccc(NC(=O)C3CCCO3)cc2)cc1 (stereo not drawn),12.6% (inactive)
23,Cc1cccc(NC(=O)NC2(C)CCS(=O)(=O)C2)c1 (stereo not drawn),-1.39% (inactive)
24,CCn1cc(CCC(=O)NCc2ccc(F)cc2)c2ccccc21,-13.5% (inactive)
25,CCOC(=O)c1sc(-c2cccc([N+](=O)[O-])c2)cc1N,-25.6% (inactive)

row,SMILES,inhibition
1,COC(=O)C1=C(C(=O)OC)[C@@H]2N(C)c3ccccc3[C@@]23C[C@@H](C(=O)OC)N(C(=O)c2ccco2)C3=N1,7.48% (inactive)
2,CC[C@]1(C(=O)OC)[C@H]2C(=O)N(Cc3ccccc3)C(=O)[C@H]2[C@H]2CN=C(SCc3ccc(Cl)cc3)N21,-1.44% (inactive)
3,Cc1ccc2c(c1)-c1c(ssc1=S)C(C)(C)N2C(=O)CN1C(=O)c2ccccc2C1=O,11.6% (inactive)
4,CSCCC(NC(=O)COc1ccccc1)C(=O)OCC(=O)c1cc2ccccc2o1 (stereo not drawn),68.4% (active)
5,O/N=C(\c1ccc2c(c1)OCCO2)C1CCCCC1,10.1% (inactive)
6,Cc1c(C(=O)N(Cc2ccccc2)Cc2cccnc2)cnn1-c1ccc(F)cc1,15.9% (inactive)
7,O=C(c1ccco1)N1CCN(C(=O)C2CC(c3ccc(Cl)c(Cl)c3)=NO2)CC1 (stereo not drawn),9.92% (inactive)
8,O=C1C[C@@H]2c3c(cccc3CN1Cc1ccccc1)C[C@@H](O)[C@H]2O,1.13% (inactive)
9,Cc1cccc(C)c1NC(=O)C(Cl)C(=O)c1ccccc1 (stereo not drawn),34.4% (active)
10,COc1cccc(C(CC(=O)NCCN2CCOCC2)NS(=O)(=O)c2ccc(C)cc2)c1OC (stereo not drawn),4.11% (inactive)
11,CCn1cc(/C=C2/SC(=S)NC2=O)c(C)n1,9.33% (inactive)
12,Cc1ccc(C(=O)NC2CCN(C(=O)Nc3ccc(F)cc3)CC2)cc1,6.33% (inactive)
13,CCNC(=S)NNC(=O)Cc1ccccc1,2.92% (inactive)
14,C=CCn1c(N)c(C(=O)OCC(C)C)c2nc3ccccc3nc21,55.7% (active)
15,COc1cc(/C=C/C(=O)N2CCc3ccccc3C2)cc(OC)c1OC,15.2% (inactive)
16,CCN1C[C@@H]2[C@@H]3C(=O)N(Cc4ccccc4)C(=O)[C@@H]3[C@](C)(C1=O)N2C(=O)c1ccc(C(C)(C)C)cc1,0.58% (inactive)
17,COc1ccc(NC(=O)c2cccc3c2C(=O)N(CC2CCCO2)C3)cc1OC (stereo not drawn),16.3% (inactive)
18,CCN(CCCNC(=O)C1CCN(S(=O)(=O)c2cnc[nH]2)CC1)c1ccccc1,-0.9% (inactive)
19,CN(c1ccccc1)S(=O)(=O)c1cc(C(=O)N2CCN(c3ncccn3)CC2)ccc1Cl,2.36% (inactive)
20,COc1cc(C(=O)OC(C)C(=O)NCC2CCCCC2)cc(NC(=O)c2ccco2)c1OC (stereo not drawn),-157% (inactive)
21,Cc1ccc(NNC(=O)c2cccs2)cc1Cl,53.4% (active)
22,CCOc1ccc(S(=O)(=O)NCCC(=O)N2CCCCCCC2)cc1,-1.55% (inactive)
23,CC1(C)NC(=O)N(CCOc2cccc(Oc3ccccc3)c2)C1=O,10.6% (inactive)
24,O=C1c2ccccc2C(=O)N1CCOc1ccc(F)cc1,-0.37% (inactive)
25,CSc1ccc(Cl)c(C(=O)OCC(=O)N2CCNC2=O)c1,16.2% (inactive)

row,SMILES,inhibition
1,CC1CCCCC1NC(=O)COC(=O)Cc1ccc(Cl)cc1 (stereo not drawn),21.7% (inactive)
2,Cc1cc(NC(=O)CN2CCC(O)(c3cccc(F)c3)CC2)no1,10.8% (inactive)
3,COC(=O)c1c(NC(=O)C(=O)N2CCCCC2)sc2c1CC(C)(C)OC2,-12.8% (inactive)
4,CC(NC(=O)c1ccccc1)C(=O)Nc1ccccc1 (stereo not drawn),19.2% (inactive)
5,O=C1C(=O)N(CC2COc3ccccc3O2)c2ccccc21 (stereo not drawn),35.1% (active)
6,Cn1ccs/c1=N\S(=O)(=O)c1ccc(C(C)(C)C)cc1,4.78% (inactive)
7,COc1ccc(N2CC(NS(=O)(=O)c3ccc4ccccc4c3)CC2=O)cc1 (stereo not drawn),7.42% (inactive)
8,CC(c1ccco1)N(C(=O)c1ccc(S(=O)(=O)N2CCCCC2)cc1)c1ccccn1 (stereo not drawn),13.7% (inactive)
9,CCCCCC(O)(CCN1CCCCC1)c1ccccc1 (stereo not drawn),4.99% (inactive)
10,Cc1ccc(S(=O)(=O)N(C)c2ccc(OCC(=O)NC3=NCCS3)cc2)cc1,7.13% (inactive)
11,COC(=O)c1scc(C)c1NC(=O)CSc1ccc(Cl)cc1,0.66% (inactive)
12,CCN(CC)C(=O)CN(c1cccc(OC)c1)S(=O)(=O)c1ccc(C)cc1,13% (inactive)
13,CC1CC2=C(CC1/C=N/NC(N)=S)C(C)(C)CCC2 (stereo not drawn),-16.2% (inactive)
14,COc1ccc(CNCCCn2cnc3c(OCc4ccccc4)ncnc32)cc1,11.7% (inactive)
15,C[n+]1ccc(C(=O)NCc2ccccc2)cc1,-0.68% (inactive)
16,C=CCn1c(C(C)NC(=O)CC)nc2ccccc21 (stereo not drawn),18% (inactive)
17,CN(C)CCn1c2c(c(SCC(=O)NCc3ccccc3)nc1=O)CCC2,-0.58% (inactive)
18,COc1ccc(NC(=O)CSc2nnc(Cc3ccccc3)c(=O)n2N)cc1,4.15% (inactive)
19,COC(=O)[C@H]1Cc2cnoc2C[C@]1(C)C(=O)O,8.29% (inactive)
20,N#Cc1cccc(NC(=O)CCC2CCCC2)c1,-3.46% (inactive)
21,CCC1Nc2ncnc(N3CCN(c4ccccc4)CC3)c2N(Cc2ccc(Cl)cc2)C1=O (stereo not drawn),72.3% (active)
22,CN(/N=C/c1ccccc1)C(=S)c1ccccc1,-3.87% (inactive)
23,O=C(c1cc2ccccc2s1)N1CCN(c2ccccn2)CC1,5.35% (inactive)
